Screening data: PubChem, National Center for Advancing Translational Sciences (NCATS)
Shown are actives, neighbours in structure and some others; about 21% of the full set was active somewhere.
Shiga toxin inh – Shiga toxin inhibition; Vero cells, Shiga toxin protein synthesis inhibition reporter; inhibition, % at 38.7 µM; 9.2% of 290,000 active; AID 2315; in the data active means inhibition mostly above about 28%, no sharp cut-off; inactive means mostly below about 43%
NS1 function inh – blocks influenza NS1 protein function; Potency, µM (titrated, usually from 46.1 µM); 0.4% of 270,000 active; AID 2326; calls by dose curve; further: actives are rising curves; nearly all actives have a fitted effect of over 50% in size
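S. cerevisiae expressing influenza A NS1, grown in glucose, washed, then diluted 1:100 into pH 6.0 -URA galactose medium with 23 nl compound. Growth recovery read as OD600; NS1-free strain serves as control.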
Pf growth 48h – P. falciparum growth inhibition at 48 hours (one generation); P. falciparum luciferase growth in erythrocytes, 48 h; 5.9% of 310,000 active; Potency, µM (doses to about 28.7 µM), usual class: inhibitors; AID 504832
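Erythrocytes infected with P. falciparum carrying an integrated firefly luciferase reporter (2% hematocrit, 0.1% parasitemia final) were exposed to compounds in RPMI 1640 with 0.5% Albumax at 37 C, 5% CO2. Growth inhibition was scored as reduced luminescence.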
Pf growth 96h – P. falciparum growth inhibition at 96 hour, primary screen for plastid delayed-death inhibitors; 6.9% of 320,000 active; P. falciparum luciferase reporter growth, 96 h; Potency, µM (highest dose often 28.7 µM), actives largely listed as inhibitors
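96 h incubation, 37 C, 5% CO2, of luciferase-reporter P. falciparum-infected RBCs (2% hematocrit, 0.05% parasitemia final) with test compounds; endpoint luminescence.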
CHX counter – counter-screen for Shiga toxin inhibitors: cycloheximide protein synthesis inhibition | cell reporter, cycloheximide protein synthesis inhibition counterscreen | AID 2314 | max response, % | 12% of 300,000 active; in the data active means max response mostly above about 13%, no sharp cut-off; inactive means mostly below about 14%; further: read at 38.3 µM for the half of the compounds with a filed dose
Sm TGR block – S. mansoni TGR enzyme inhibition. Q962Y6. purified TGR, DTNB reduction, TNB absorbance 405 nm. Potency, µM (series often up to 114 µM), usual class: inhibitors. 3% of 360,000 active. AID 485364; further: nearly all actives have a fitted effect of over 60% in size
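TGR 20 nM + NADPH 100 uM (dispensed conc.), cpd preinc 15 min RT; start with NADPH (500 uM addition) then DTNB (15 mM addition). Kinetic TNB absorbance, 405 nm filter. Four-parameter Hill fit across titration.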
Flu NS1 inh – influenza NS1 function inhibition validation; 1,400 tested, under 10 active; AID 492980; influenza NS1 function cell assay, 15-point titration; activity change, negative = inhibition, % at 32.9 µM; shares compounds with NS1 function inh; calls by dose curve
Flu PR8 replic – influenza NS1 inhibitors: inhibition of influenza A/PR/8/34 replication | shares compounds with NS1 function inh | MDCK infected influenza A/PR/8/34, virus titer TCID50; hits give low values | virus titer (log TCID50), log10 TCID50 at 5 µM | 30% of 95 active | AID 504647; call rule not given here
A number is an active result; n = inactive; u = inconclusive; x = no result shown; [ ] = another dose, or the depositor's remark. Unless noted, the call rests on the fitted dose curve; in most records, active means well fitted curve in the direction sought with a large enough effect; inconclusive means small, poorly fitted or top-dose-only effect, or another doubt; inactive means no such curve, though single readings can be large; an effect the other way counts as inactive or inconclusive.

SMILES	Shiga toxin inh	NS1 function inh	Pf growth 48h	Pf growth 96h	CHX counter	Sm TGR block	Flu NS1 inh	others
CC(=O)Nc1ccc(-c2csc(NC(=O)C3CCN(S(=O)(=O)c4cccs4)CC3)n2)cc1	n	13µM	2.1µM	u	n	n	n
O=C(Cc1cccc2ccccc12)N/N=C/c1ccc(Sc2nc3ccccc3s2)o1	n	10µM	u	u	n	n	n
CCOC(=O)c1noc2ncnc(N(CCC(=O)OC)c3ccccc3)c12	x	x	x	x	x	n	x
C(=N\n1cnnc1SCc1ccccc1)/c1ccco1	n	1.1µM	n	u	n	22µM	n
COc1ccc2c(c1)c(CC(=O)Nc1cc(C)ccc1C)c(C)n2C(=O)c1ccc(Cl)cc1	n	u	u	12µM	n	n	n
CCCn1c(SCC(=O)NNC(=O)c2ccccc2)nnc1-c1cccnc1	n	u	n	n	n	n	n
CCCOc1ccc(NC(=O)CC2C(=O)N(Cc3ccccc3)C(=S)N2Cc2cccs2)cc1 (centres undefined)	n	3.5µM	u	u	22	n	n
O=[N+]([O-])c1ccccc1S(=O)(=O)NCc1ccco1	n	n	n[1.15 µM]	u	n	n	x
O=c1oc2ccccc2cc1-c1csc(Cc2nc(-c3ccc(Br)cc3)cs2)n1	n	n	n	n	n	n	x
CC1Oc2ccccc2N(CC(=O)N2CCCCC2)C1=O (centres undefined)	n	10µM	u	n	n	n	n
COCCN1CCN(C(=O)c2cc(COc3cncc(Cl)c3)on2)CC1	n	n	n	n	n	n	x
O=C(NCc1cccnc1)C1CCCN(S(=O)(=O)c2ccccc2)C1 (centres undefined)	n	1.6µM	n	x	n	u	n
O=C(NCCCN1CCOCC1)C1CC(=O)N(C2CCCCC2)C1 (centres undefined)	n	1µM	n	u	n	n	n
Cc1cccc(C)c1NC(=O)CCS(=O)(=O)c1cccc2nonc12	n	u	n	n	n	n	n
O=C(Nc1ccc(N2CCN(Cc3ccccc3)CC2)cc1)c1cccnc1	n	n	u	u	n	n	x
C[C@H](NC(=O)c1nc[nH]c1C(=O)N[C@@H](Cc1ccccc1)C(=O)OCc1ccccc1)C(=O)OC(C)(C)C	n	10µM	7.4µM	u	n	n	n
CCOC(=O)c1c(C)c(C(=O)O)n(C)c1C	n	n	n	u	n	n	x
CCSc1nnc(NC(=O)c2cc(=O)c3cc(C)ccc3o2)s1	x	x	x	x	x	n	x
O=C(COC(=O)c1cc[n+]([O-])cc1)Nc1c(Cl)cccc1C(F)(F)F	x	x	n	n	x	n	x
CSc1ccc(NC(=O)N2CCC(C(=O)c3ccc(F)cc3)CC2)cc1	n	n	n	n	n	n	x
COc1ccc(CCNC(=O)c2ccc3c(c2)ncn3-c2ccc(C)cc2C)cc1OC	x	x	x	x	x	n	x
COc1ccccc1NC(=O)C/C(N)=N/O	n	13µM	x	n	n	n	n
Cc1cc(C2=CC(C)(c3cc(C)oc3C)Nc3nc(C(F)(F)F)nn32)c(C)o1 (centres undefined)	41	18µM	9.3µM	n	28	10µM	n
C#CCn1c(=NC(=O)c2ccc(S(=O)(=O)N3CCCc4ccccc43)cc2)sc2cc(S(N)(=O)=O)ccc21	n	11µM	9.3µM	2.9µM	n	n	n
CCOC(=O)C1CCN(C(=O)CN(Cc2ccccc2)S(C)(=O)=O)CC1	n	14.1µM	n	x	n	n	n
CCCCN(C(=O)CCNC(=O)NC12CC3CC(CC(C3)C1)C2)c1c(N)n(CCC)c(=O)[nH]c1=O	x	x	u	u	x	n	x
